Laboratory results from the supplement of paper PMC10338343.
± gives the standard deviation.

Test system: MILI (PIWIL2) piRISC loaded with piRNA #1 (26 nt)
Test: pre-steady-state target cleavage rate (min^-1); guide: piRNA #1 5'p-UGAGGUAGUAGGUUGUAUAGUAUCCA; MIWI and MILI are mouse PIWI proteins and EfPiwi is from a freshwater sponge; tags in brackets are library labels; higher = faster piRNA-guided slicing of the target
Details: auxiliary factor: 500 nM mouse GTSF1
Summary of the method: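 The pre-steady-state cleavage rate came from a burst-and-steady-state fit to pooled data from three Cleave-'n-Seq trials, in which uncleaved targets were sequenced and normalised to depth and to weakly complementary targets. Each reaction held 0.1 nM transcribed, DNA-blocked target RNA library and 1 nM active affinity-purified piRISC carrying one synthetic guide, with or without 500 nM GTSF1 partner protein, in HEPES–potassium acetate buffer at 33 °C for 0–8 or 0–960 min. k3 was capped at 0.0001 min^-1.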

Sequence	pre-steady-state target cleavage rate
GGAGACCAUACUAAACAACCUACAACCUCA	0.117 ± 0.016
GGAGACGAUACUAUACAAACCUACUACCUCA	0.00373 ± 0.0026
GGAGACCUAUGAAAACAACCUACAACCUCA	0.00529 ± 0.0026
GGAGACCUAUGAUAUGAACGUUCUACCUCA	< 0.0001
GGAGACGAUACUAUACAACAUACUACCUCA	0.0988 ± 0.0095
GGAGAGGAUAGAUUACAACCUACUACCUCA	0.0529 ± 0.0086
GGAGACCUAACUAUACAUCCUACUACGUCA	0.173 ± 0.052
GGAGACCUAUCUAUUCAACCUUCUACCUCA	0.0069 ± 0.0028
GGAGACCUAACUAUACAACCUACUUCCUCA	0.0606 ± 0.02
GGAGACCUAUGUAUACAACCUACUUCGUCA	0.0106 ± 0.0032
GGAGACCUAACUUUAGAACCUACUACCUCA	0.129 ± 0.023
GGAGACCUUACUUUACAACCUACUACGUCA	0.0613 ± 0.011
GGAGACCUAUAUAUACAACCUACUACCUCA	0.0406 ± 0.0075
GGAGACCUAUGAUAACAACCUACUACCUCCA	0.00565 ± 0.0022
GGAGACCUAUCUAUACAACGUAGUACCUCA	0.00772 ± 0.0031
GGAGACCAUACAAUUCAACCUACUACCUCA	0.13 ± 0.013
GGAGACGAUAGUAUACAACCUACUAGCUCA	0.0976 ± 0.021
GGAGACCAUAGUAUACAAGCUACUACCUCA	0.16 ± 0.015
GGAGACCAUACUAAACAACCUACUACCUGA	0.13 ± 0.018
GGAGACCUAUCUAUUCAACCUACUACCACA	0.144 ± 0.022
GGAGACCUAACUAUACAUCCUACUAGCUCA	0.162 ± 0.042
GGAGACCUAAGUAUACAAGCUACUACCUCA	0.124 ± 0.011
GGAGACCUUACUAUAGUUCCUACUACCUCA	0.113 ± 0.0093
GGAGACCUUACUAUACAACCUACUCCUCA	0.00492 ± 0.0027
